Active and inactive are the calls of the source. The calls were made as follows: active = hit-call score of the fitted dose curve at least 0.9, where 1 is the maximum; inactive = score below 0.9.
Legend:
[1] = ATG_CRE_CIS: Attagene CIS-FACTORIAL HepG2 Assay for human cAMP Responsive Element (CRE) binding protein 3 (AID 2282926); conditions: HepG2 CRE cis-reporter, Attagene multiplexed mRNA; actives raise or lower the signal
How it was run: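 Endogenous CRE-binding activity in HepG2 is reported through a cis-regulated transfected reporter. Following a day of exposure, mRNA levels are determined by reverse transcription PCR and fluorescent fragment analysis; fits run in both directions versus DMSO.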

[2] = target: CCAAT/enhancer-binding protein beta (Homo sapiens) (UniProt P17676); test: ATG_C_EBP_CIS: Attagene CIS-FACTORIAL HepG2 Assay for human CCAAT/Enhancer Binding Protein (C/EBP) beta (AID 2282927); conditions: HepG2 Attagene cis-factorial transcription factor reporter; actives raise or lower the signal
CCAAT/enhancer-binding protein beta (Homo sapiens), sequence (P17676 whole entry, looked up): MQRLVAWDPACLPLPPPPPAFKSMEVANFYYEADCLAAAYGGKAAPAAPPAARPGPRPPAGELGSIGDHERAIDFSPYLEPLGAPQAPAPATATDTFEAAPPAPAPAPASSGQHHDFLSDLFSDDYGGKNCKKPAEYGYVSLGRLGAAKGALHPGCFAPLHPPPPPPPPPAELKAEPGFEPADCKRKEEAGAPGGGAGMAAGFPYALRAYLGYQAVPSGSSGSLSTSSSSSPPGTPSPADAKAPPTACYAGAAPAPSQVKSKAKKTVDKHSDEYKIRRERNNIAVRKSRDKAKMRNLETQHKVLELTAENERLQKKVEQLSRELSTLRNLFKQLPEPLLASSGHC
How it was run: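 Transiently transfected HepG2 (MRTU library, endogenous TF-driven promoters); 24 h dosing; total RNA → oligo(dT) RT → PCR → 6-FAM primer extension → HpaI digest → CE; fit bidirectionally vs DMSO.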

[3] = ATG_CMV_CIS: Attagene CIS-FACTORIAL HepG2 Assay for human CMV (Internal Marker) (AID 2282928); conditions: HepG2 CMV promoter reporter, transcription factor profiling; actives raise or lower the signal;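 also: endpoint acts as a background internal control marker rather than a target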
How it was run: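 After transient transfection of HepG2 with reporter transcription units driven by cis-regulatory promoters, cells receive test chemical for 24 h. Labeled reporter amplicons, digested with HpaI, are sized and quantified by capillary electrophoresis against DMSO.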

[4] = ATG_DR4_LXR_CIS: Attagene CIS-FACTORIAL HepG2 Assay for human Liver X Receptor (LXR), DR4 submotif (AID 2282929); conditions: HepG2 Attagene DR4 cis-reporter, mRNA transcription; actives raise or lower the signal
How it was run: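 Measures endogenous transcription factor activity via a DR4-driven reporter transcript in human HepG2 cells. Compounds incubated 24 h; mRNA quantified by RT-PCR and capillary electrophoresis, analysed as gain or loss of signal versus DMSO.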

[5] = target: Aryl hydrocarbon receptor (Homo sapiens) (UniProt P35869); test: ATG_Ahr_CIS: Attagene CIS-FACTORIAL HepG2 Assay for human Aryl Hydrocarbon Receptor (Ahr) (AID 2282930); conditions: HepG2 AhR cis-factorial reporter transcription; actives raise or lower the signal
Aryl hydrocarbon receptor (Homo sapiens), sequence (P35869 whole entry, looked up): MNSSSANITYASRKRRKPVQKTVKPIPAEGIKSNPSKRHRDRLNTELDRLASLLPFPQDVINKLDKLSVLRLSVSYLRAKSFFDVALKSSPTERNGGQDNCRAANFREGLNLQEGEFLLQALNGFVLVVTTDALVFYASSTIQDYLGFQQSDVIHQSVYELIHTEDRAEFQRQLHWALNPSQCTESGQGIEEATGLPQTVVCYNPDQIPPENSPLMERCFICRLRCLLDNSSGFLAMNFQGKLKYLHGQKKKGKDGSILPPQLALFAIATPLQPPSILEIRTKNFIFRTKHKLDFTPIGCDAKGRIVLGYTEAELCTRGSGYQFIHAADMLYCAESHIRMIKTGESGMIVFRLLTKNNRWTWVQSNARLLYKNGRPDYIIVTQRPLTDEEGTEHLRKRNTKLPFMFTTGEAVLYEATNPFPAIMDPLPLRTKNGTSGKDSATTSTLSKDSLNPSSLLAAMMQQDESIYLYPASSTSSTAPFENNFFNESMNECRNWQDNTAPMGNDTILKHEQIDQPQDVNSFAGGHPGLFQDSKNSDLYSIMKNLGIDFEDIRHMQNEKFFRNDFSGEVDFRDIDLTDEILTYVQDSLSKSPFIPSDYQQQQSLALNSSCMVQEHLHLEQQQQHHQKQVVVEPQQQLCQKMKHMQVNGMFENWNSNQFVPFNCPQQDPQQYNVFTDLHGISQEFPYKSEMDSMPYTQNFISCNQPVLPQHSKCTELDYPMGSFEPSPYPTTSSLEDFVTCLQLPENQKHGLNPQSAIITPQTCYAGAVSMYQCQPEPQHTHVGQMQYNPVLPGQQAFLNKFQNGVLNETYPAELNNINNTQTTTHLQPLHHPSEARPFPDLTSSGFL
How it was run: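 Read-out: reporter mRNA quantified by RT-PCR with fluorescent primer extension and capillary electrophoresis. Human HepG2 liver cells carried transfected cis-promoter reporter units and were exposed to chemical for 24 h; gain or loss fitted relative to DMSO.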

[6] = ATG_AP_1_CIS: Attagene CIS-FACTORIAL HepG2 Assay for human Activator Protein 1 (AP-1) (AID 2282931); conditions: HepG2 Attagene cis-factorial AP-1 reporter mRNA; actives raise or lower the signal
How it was run: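 Bidirectional concentration-response fitting against DMSO controls. Underlying signal: reporter mRNA from cis-promoter constructs in transiently transfected HepG2, measured after 24 h by RT-PCR and capillary electrophoresis.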

[7] = ATG_AP_2_CIS: Attagene CIS-FACTORIAL HepG2 Assay for human Activator Protein 2 (AP-2) (AID 2282932); conditions: HepG2 AP-2 cis-reporter, Attagene transcription factor profiling; actives raise or lower the signal
How it was run: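 HepG2 cells transiently transfected with cis-element reporter units and exposed for 24 h. Reporter mRNA measured by RT-PCR, FAM labelling, HpaI digestion and capillary electrophoresis. Changes in either direction fitted relative to DMSO.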

[8] = ATG_BRE_CIS: Attagene CIS-FACTORIAL HepG2 Assay for human Bone Morphogenetic Protein (BMP) Response Element (BRE) (AID 2282933); conditions: HepG2 BMP response element reporter, Attagene transcription factor profiling; actives raise or lower the signal
How it was run: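 A HepG2 multiplex reporter system measured inducible reporter mRNA 24 h post-dosing. Detection: RT-PCR, 6-FAM primer extension, HpaI digestion, capillary electrophoresis. Activity fitted bidirectionally relative to DMSO.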

[9] = target: Retinoic acid receptor alpha (Homo sapiens) (UniProt P10276); test: ATG_DR5_RAR_CIS: Attagene CIS-FACTORIAL HepG2 Assay for human Retinoic Acid Receptor Alpha (RARE), DR5 submotif (AID 2282934); conditions: HepG2 Attagene cis-factorial RARE DR5 reporter, mRNA; actives raise or lower the signal
Retinoic acid receptor alpha (Homo sapiens), sequence (P10276 whole entry, looked up): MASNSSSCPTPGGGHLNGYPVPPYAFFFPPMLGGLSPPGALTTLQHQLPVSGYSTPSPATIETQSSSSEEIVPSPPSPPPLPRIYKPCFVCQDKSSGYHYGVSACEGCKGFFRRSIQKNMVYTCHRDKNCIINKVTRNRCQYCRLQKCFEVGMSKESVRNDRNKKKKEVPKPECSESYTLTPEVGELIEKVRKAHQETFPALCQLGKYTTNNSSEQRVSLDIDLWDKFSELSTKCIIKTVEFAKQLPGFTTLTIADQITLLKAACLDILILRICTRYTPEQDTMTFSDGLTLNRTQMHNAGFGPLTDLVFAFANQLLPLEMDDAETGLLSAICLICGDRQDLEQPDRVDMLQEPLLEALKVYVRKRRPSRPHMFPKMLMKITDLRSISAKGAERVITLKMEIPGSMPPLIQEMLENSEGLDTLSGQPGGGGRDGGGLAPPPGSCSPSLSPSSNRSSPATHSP
How it was run: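 Read-out: DR5-driven reporter transcript measured by RT-PCR, 6-FAM primer extension, HpaI digest and capillary electrophoresis. Human HepG2 liver cells carry transiently transfected cis-element reporter constructs; dosing lasts 24 h. Gain or loss of signal fitted against DMSO baseline.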

[10] = target: Transcription factor E2F1 (Homo sapiens) (UniProt Q01094); test: ATG_E2F_CIS: Attagene CIS-FACTORIAL HepG2 Assay for human E2F Transcription Factor 1 (AID 2282935); conditions: HepG2 Attagene cis-reporter, E2F reporter RNA transcripts; actives raise or lower the signal
Transcription factor E2F1 (Homo sapiens), sequence (Q01094 whole entry, looked up): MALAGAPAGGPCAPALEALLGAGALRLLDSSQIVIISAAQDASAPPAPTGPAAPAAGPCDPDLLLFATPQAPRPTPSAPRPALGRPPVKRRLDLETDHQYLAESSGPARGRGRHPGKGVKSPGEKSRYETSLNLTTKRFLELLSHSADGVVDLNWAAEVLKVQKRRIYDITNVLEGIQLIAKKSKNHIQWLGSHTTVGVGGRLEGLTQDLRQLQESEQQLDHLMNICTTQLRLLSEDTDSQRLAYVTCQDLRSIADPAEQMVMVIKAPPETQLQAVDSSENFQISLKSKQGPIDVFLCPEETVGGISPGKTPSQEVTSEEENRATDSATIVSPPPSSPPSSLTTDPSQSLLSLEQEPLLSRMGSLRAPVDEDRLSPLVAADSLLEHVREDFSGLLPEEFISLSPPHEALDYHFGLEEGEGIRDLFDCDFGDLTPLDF
How it was run: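 Endogenous E2F1 activity read through cis-promoter reporter units transfected into HepG2. After 24 h compound treatment, reporter mRNA measured by RT-PCR, HpaI digestion and capillary electrophoresis. Bidirectional fit versus DMSO.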

[11] = ATG_E_Box_CIS: Attagene CIS-FACTORIAL HepG2 Assay for human Enhancer Box (E-box) (AID 2282936); conditions: HepG2 E-box cis-reporter transcription, actives raise or lower the signal
How it was run: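 HepG2 cells transiently transfected with multiplexed cis-element reporter units, dosed 24 h; reporter mRNA quantified by RT-PCR, 6-FAM labelling, HpaI digestion and capillary electrophoresis. E-box (USF1) signal fitted bidirectionally vs DMSO.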

[12] = ATG_M_61_CIS: Attagene CIS-FACTORIAL HepG2 Assay for M61 Transcription Factor (Internal Marker) (AID 2282937); conditions: HepG2 Attagene CIS-FACTORIAL M61 internal marker reporter; actives raise or lower the signal
How it was run: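 Fluorescence from labelled cDNA fragments, separated by capillary electrophoresis, quantifies reporter induction. HepG2 cells bearing transiently transfected cis-promoter MRTUs were incubated with test chemical for 24 h; DMSO defined baseline for gain/loss fitting.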

[13] = ATG_Ets_CIS: Attagene CIS-FACTORIAL HepG2 Assay for human Erythroblast Transformation Specific (ETS) (AID 2282941); conditions: HepG2 ETS cis-reporter transcription, actives raise or lower the signal
How it was run: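 Human HepG2 hepatoma cells were transiently transfected with promoter-driven reporter constructs and treated for 24 hours. Reporter transcripts were quantified by RT-PCR with fluorescent primer extension; bidirectional curve fitting used DMSO as reference.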

[14] = target: Hepatocyte nuclear factor 3-beta (Homo sapiens) (UniProt Q9Y261); test: ATG_FoxA2_CIS: Attagene CIS-FACTORIAL HepG2 Assay for human Forkhead box A2 (FOXA2) (AID 2282942); conditions: HepG2 cis-reporter transcription factor activity, 24 h; actives raise or lower the signal
Hepatocyte nuclear factor 3-beta (Homo sapiens), sequence (Q9Y261 whole entry, looked up): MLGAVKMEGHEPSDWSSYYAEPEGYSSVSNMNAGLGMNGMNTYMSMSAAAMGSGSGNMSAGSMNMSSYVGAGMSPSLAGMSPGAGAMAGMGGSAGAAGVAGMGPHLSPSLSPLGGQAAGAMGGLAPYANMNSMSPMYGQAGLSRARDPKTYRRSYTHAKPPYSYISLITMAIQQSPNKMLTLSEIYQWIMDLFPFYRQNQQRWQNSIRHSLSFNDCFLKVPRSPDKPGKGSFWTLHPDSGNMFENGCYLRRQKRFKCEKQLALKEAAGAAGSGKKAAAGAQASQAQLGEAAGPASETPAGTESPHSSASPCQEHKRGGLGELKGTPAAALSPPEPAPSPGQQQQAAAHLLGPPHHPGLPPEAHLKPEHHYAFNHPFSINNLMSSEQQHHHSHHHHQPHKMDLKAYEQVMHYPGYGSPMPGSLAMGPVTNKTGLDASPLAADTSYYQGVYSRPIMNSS
How it was run: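 In transiently transfected human HepG2 cells, promoter-driven reporter mRNA levels after 24 h chemical exposure are determined via RT-PCR with capillary electrophoresis. DMSO serves as baseline for bidirectional fitting.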

[15] = ATG_FoxO_CIS: Attagene CIS-FACTORIAL HepG2 Assay for human Forkhead box O (FoxO) (AID 2282943); conditions: HepG2 Attagene cis-reporter, FoxO element, mRNA; actives raise or lower the signal
How it was run: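 Read-out: fluorescence of 6-FAM-labelled reporter cDNA fragments resolved by capillary electrophoresis. Transiently transfected HepG2 cells were dosed for 24 h; activity fitted in both directions relative to DMSO controls.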

[16] = ATG_GATA_CIS: Attagene CIS-FACTORIAL HepG2 Assay for human GATA Binding Protein (AID 2282944); conditions: HepG2 GATA cis-element reporter, Attagene multiplex mRNA; actives raise or lower the signal
How it was run: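 Transfected cis-reporter HepG2 cells were treated with chemicals for 24 hours. Total RNA was then converted to cDNA, amplified with reporter-specific primers and analysed by fluorescent capillary electrophoresis, using DMSO-treated wells as baseline.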

[17] = ATG_GLI_CIS: Attagene CIS-FACTORIAL HepG2 Assay for human Zinc Finger Protein GLI1 (AID 2282945); conditions: HepG2, Attagene cis-factorial reporter mRNA, GLI element; actives raise or lower the signal
How it was run: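 Transiently transfected HepG2 cells report endogenous transcription factor activity via cis-element-driven reporter units. After 24 h compound exposure, reporter mRNA was measured by RT-PCR with capillary electrophoresis; bidirectional fitting against DMSO baseline.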

[18] = ATG_EGR_CIS: Attagene CIS-FACTORIAL HepG2 Assay for human Early Growth Response 1 (EGR1) (AID 2282938); conditions: HepG2 Attagene CIS-FACTORIAL EGR reporter mRNA; actives raise or lower the signal
How it was run: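 Cell-based multiplex transcription assay: HepG2 carrying transfected cis-element reporter units, 24 h chemical treatment. Fluorescence from capillary electrophoresis of RT-PCR products gives mRNA levels; fitting is bidirectional relative to DMSO.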

[19] = ATG_M_19_CIS: Attagene CIS-FACTORIAL HepG2 Assay for M19 Transcription Factor (Internal Marker) (AID 2282939); conditions: HepG2 Attagene CIS-FACTORIAL M19 internal marker reporter; actives raise or lower the signal
How it was run: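 Chemical-treated HepG2 (24 h) with MRTU constructs; reporter transcripts detected by fluorescent RT-PCR fragment analysis on capillary electrophoresis. Internal background marker, DMSO as baseline.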

[20] = ATG_ERE_CIS: Attagene CIS-FACTORIAL HepG2 Assay for Estrogen Response Element (ERE) (AID 2282940); conditions: HepG2 ERE cis-reporter, Attagene RNA transcript; actives raise or lower the signal
How it was run: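 Human liver cells (HepG2) bearing transiently transfected, promoter-regulated reporter units were exposed 24 h. Reporter mRNA induction was detected by capillary electrophoresis of labelled RT-PCR products and fitted bidirectionally to DMSO.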

Measured: outcome

OCCOc1cccc(OCCO)c1
not listed: [18] | [19] | [20]
inactive: all other assays above

O=C(Oc1ccccc1)c1ccc(O)cc1
not listed: [20]
inactive: all other assays above

CCCCCCCCCCCCCCCCCC(=O)OCC(CC)CCCC (stereo unspecified)
not listed: [16] | [20]
inactive: all other assays above

CCCCOCCOCCSC#N
not listed: [11] | [20]
inactive: all other assays above

O=C[C@H](O)[C@H](O)[C@H](O)CO
not listed: [13] | [15] | [20]
inactive: all other assays above

Nc1ccc(S(=O)(=O)O)c(N)c1
not listed: [9]
inactive: all other assays above

NCCNCCN
not listed: [20]
inactive: all other assays above

O=C(O)c1cn(C2CC2)c2cc(N3CCNCC3)c(F)cc2c1=O
not listed: [9]
inactive: all other assays above

Source: PubChem BioAssay (EPA / NIEHS)
